Holding throughout (experiment): NCI-60 one-dose screen, 48 h (100 = growth as untreated, 0 = no growth, -100 = all killed)
Conditions in all cases: 10 µM

In assay [1] the test system is RPMI-8226 leukemia.
Assay [2] deals with OVCAR-8 ovarian.
Assay [3] deals with OVCAR-5 ovarian.
In assay [4] the test system is OVCAR-4 ovarian.
For assay [5], the system named is IGROV1 ovarian.
Assay [6] concerns HS 578T breast.
The test system of assay [7] is NCI/ADR-RES ovarian.
In assay [8] the test system is T-47D breast.
Assay [9] relates to OVCAR-3 ovarian.
Assay [10] relates to SK-OV-3 ovarian.

Compounds without any hit were thinned out: in the full panel of roughly 83,000, 20% have a hit.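 Each cell line was grown in a 96-well plate and treated with one concentration of compound for 48 hours. Values below 10 were considered active.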 A number with no mark means an inactive call. Activity calls are given as the source filed them.

Take `c1ccc2c(-c3nc(N4CCOCC4)c4c5c(sc4n3)CCCCCC5)cccc2c1`: the growth is 112% in assay [1]; 101% in assay [2]; 103% in assay [3]; 106% in assay [4]; 112% in assay [5]; 104% in assay [6]. In addition, the growth in [7] was 109%; in assay [8], 95%.

On to `COc1cc2nc(Nc3cccc(C(=O)O)c3)nc(N)c2cc1OC`, for which the growth in [1] was 307%; in assay [2], 105%; in assay [3], 114%; in assay [4], 103%; in [5], 16.4%; in assay [9], 101%. The growth in [6] was 93.4%; in [7], 133%; in assay [8], 105%.

For the compound `CCCCCCCCCCCCC1C/C=C\CCCC(=O)O1` (centres undefined), the growth is 89.7% in assay [1]; 104% in assay [2]; 101% in assay [3]; 95.5% in [10]; 110% in [5]; 107% in [9]. For the same compound, the growth is 113% in [6], 119% in assay [7] and 91.2% in [8].

`C/C(=N\Nc1nc2ccccc2s1)c1ccncn1`: the growth in assay [1] is -26.4% (active); in assay [3] it was 38.9%; in assay [4], -12.3% (active); in assay [10] it was 37.7%; in [9] it was 21.2%; in assay [6] it was 73.5%. In addition, the growth is 22.9% in assay [7] and -0.411% (active) in [8].

Take `CN(C)C(=S)N/N=C\C=N/NC(=S)N(C)C`: the growth in assay [1] was 0.534% (active); in assay [3] it was 95.2%; in assay [4] it was -36.5% (active); in assay [10], 49.9%; in assay [5], -59.4% (active); in [9], 9.87% (active). For the same compound, the growth in [6] is 74.5%; in assay [7], 51.3%; in assay [8], 15%.

Consider `CCCCCCCCCCCCCCCCCCOCC(COCCOCC[N+]1(CCCCCC(=O)[O-])CCCC1)Oc1ncccn1` (centres undefined), for which the growth in [1] is 2.22% (active); in assay [3], -0.76% (active); in assay [10], 83.5%; in assay [5] it was -15.2% (active); in [9], 62.6%; in assay [6] it was 65.6%. Besides, the growth is 108% in assay [7] and 42.3% in assay [8].

For the compound `COc1ccc(N=C2C(=Nc3ccc(OC)cc3)N(c3ccc(N(C)C)cc3)C(=S)N2c2ccc(OC)cc2)cc1`, the growth in assay [1] was -12.4% (active); in assay [3] it was 34.9%; in assay [10], 87.9%; in [9], 106%; in assay [6] it was 19.6%; in assay [7] it was 95.8%. Further, in [8], the growth was 91.1%.

On to `COc1ccc(NC(=O)CSc2nc3ccccc3c(=O)n2CCc2ccccc2)cc1`, for which the growth was 60.7% in assay [2]; 101% in assay [3]; 97% in assay [4]; 75.5% in [10]; 82.3% in assay [5]; 90.4% in assay [9]. The growth in assay [6] was 51.2%; in assay [7], 85.2%; in assay [8] it was 93.3%.

Take `CCOC(=O)C1CCc2c(ccc3ccccc23)N1CCC#N` (centres undefined): the growth in assay [1] is 104%; in assay [2], 107%; in assay [3], 107%; in [5], 93.5%; in [9] it was 115%; in assay [6] it was 99.9%. The growth in [8] was 97.5%.

Regarding `COc1cc2c(cc1OCCCCCCN1CCN(CC(=O)Nc3ccc(Cl)cc3C(=O)c3ccccc3Cl)CC1)N=CC1CCCN1C2=O` (centres undefined), the growth is -81.7% (active) in [2]; -74.4% (active) in assay [3]; -88.9% (active) in assay [4]; -90.2% (active) in assay [10]; -79% (active) in assay [5]; -91.9% (active) in assay [9]. For the same compound, the growth in [6] was -83.5% (active); in [7], -60.8% (active); in [8], -57.8% (active).

`CCc1ccc2c(c1)N(CCO)C1=C(C(=O)OC1)C2c1ccccc1` (centres undefined): the growth in assay [1] is 101%; in assay [3], 93.9%; in assay [4], 104%; in assay [10] it was 94.9%; in [9], 111%; in assay [6], 125%. Further, the growth in assay [7] is 78.7%; in assay [8], 95.6%.

Consider `Nc1ncn(C2OC(CO)C(O)C2O)c(=O)n1` (centres undefined), for which the growth was -25.4% (active) in assay [1]; 85.9% in assay [3]; -30.3% (active) in assay [4]; 12.3% in assay [10]; -13.7% (active) in assay [9]; 3.64% (active) in [6]. Further, the growth in [7] is 15.1%; in assay [8], 10.6%.

Consider `Cc1ccc(Nc2nnc(-c3cc(-c4ccncc4)n(-c4ccccc4)n3)s2)cc1`, for which the growth was 38.6% in assay [1]; 63.5% in assay [2]; 104% in assay [3]; 100% in [10]; 118% in assay [9]; 61.9% in assay [6]. Moreover, the growth was 59.2% in [7] and 64.5% in [8].

In the case of `CSc1cc(SC)ncn1`, the growth is 105% in assay [2]; 105% in [3]; 113% in assay [4]; 104% in assay [10]; 116% in assay [5]; 124% in assay [9]. Further, the growth was 115% in assay [6], 118% in [7] and 105% in [8].

With `CN(C)CCN1C(=O)c2cccc3cc(N)cc(c23)C1=O`, the growth in [1] is 1.78% (active); in assay [3] it was 47.2%; in assay [4] it was -5.76% (active); in [10], 36.9%; in assay [5], -39.9% (active); in assay [9], 56.2%. In addition, the growth in assay [7] is 32.3%; in [8], 12.4%.

The values are drawn from PubChem BioAssay (NCI).
